Most compounds without a hit are left out; they make up all but 2.3% or so of the library.
CHO-K1 Ca ag – M1 agonist counterscreen hit in parental CHO-K1 cells; Fluo-8 calcium fluorescence; scaled to maximal ATP response, vehicle zero; activation, % at 3 µM; 360,000 compounds, 0.48% hits; AID 602248; in the data active = activation above about 15%;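 also: untransfected CHO-K1 host cells lacking M1 receptor as counterscreen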
M1 PAM – human CHRM1 positive allosteric modulation | P11229 | CHO-K1 hM1, Fluo-8 calcium fluorescence, ACh EC20; 0% = ACh EC20, 100% = maximal ACh | activation, % at 3 µM | 360,000 compounds, 0.088% hits | AID 588819; in the data active = activation above about 19%, passing the limit was not always enough
Target sequence (P11229 whole entry, looked up): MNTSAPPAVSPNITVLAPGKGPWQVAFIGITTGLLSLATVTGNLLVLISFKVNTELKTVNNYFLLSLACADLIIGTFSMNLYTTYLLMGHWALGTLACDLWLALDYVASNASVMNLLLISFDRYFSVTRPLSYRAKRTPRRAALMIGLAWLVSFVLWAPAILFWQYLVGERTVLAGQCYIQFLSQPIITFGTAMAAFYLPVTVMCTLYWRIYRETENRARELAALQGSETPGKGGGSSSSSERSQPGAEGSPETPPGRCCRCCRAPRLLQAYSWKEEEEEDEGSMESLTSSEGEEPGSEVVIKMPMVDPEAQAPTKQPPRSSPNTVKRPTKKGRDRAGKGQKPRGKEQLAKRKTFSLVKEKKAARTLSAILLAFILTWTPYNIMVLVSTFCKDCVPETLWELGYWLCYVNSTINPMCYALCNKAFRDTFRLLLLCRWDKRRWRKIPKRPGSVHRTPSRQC
CHRM1 agonist – activates human CHRM1 receptor; P11229; CHO-K1 hM1, Fluo-8 calcium fluorescence, agonist mode; 0% DMSO, 100% acetylcholine EC100; activation, % at 3 µM; 360,000 compounds, 0.33% hits;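 active = activation above the run's mean compound activation plus 3 SD, cut at about 16% in these data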;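 also: peak over basal fluorescence ratio within a 140 s kinetic read after compound addition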
M1 antag – blocks human M1 muscarinic receptor; P11229; CHO-K1 hM1, Fluo-8 calcium fluorescence, ACh EC80 antagonist; inhibition, % at 3 µM; 360,000 compounds, 1.3% hits; AID 588852;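 active = percent inhibition above its own plate's cutoff, namely the mean of that plate's compound wells plus 3 SD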;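 also: peak over basal fluorescence ratio during 140 s after agonist addition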
M1 PAM parental – M1 PAM counterscreen hit in parental CHO-K1 cells; ATP EC20, Fluo-8 calcium fluorescence; 0% at ATP EC20, 100% at ATP max; activation, % at 3 µM; 360,000 compounds, 0.02% hits; AID 602247;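 active = activation above the run cutoff, the mean activation of all test compounds plus 3 SD, cut at about 40% in these data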;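 also: peak over basal fluorescence ratio in a 140 s read after ATP addition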
CHO-K1 Ca antag – nonselective inhibitor or artifact in parental CHO-K1 cells | ATP-induced calcium, Fluo-8 fluorescence | inhibition, % at 3 µM | 360,000 compounds, 0.6% hits;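 active = inhibition above a per-plate cutoff, the plate's mean sample inhibition plus 3 SD, cut at about 24% in these data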
Large screens that a line does not name were inactive.

O=C(CSc1ncnc2c1nnn2Cc1ccccc1F)NCC1CCCO1 (centres undefined)	none
O=C(CNC(=O)OCc1ccccc1)OC(c1ccccc1)c1ccccc1	none
CCOC(=O)C1[C@H]2C(=O)N(C(C)c3ccc(OC)cc3)C[C@]23C=C[C@H]1O3 (some centres undefined)	M1 antag 69
CCCCNC(=O)C1(C)CCCCCN1Cc1cc2ccccc2o1 (centres undefined)	none
Cn1c(=O)[nH]c(=O)c2c1nc(CN1CCN(c3cccc(Cl)c3)CC1)n2CCc1ccccc1	none
Cc1ccccc1-c1nc(CS(=O)CC(=O)NCc2ccccn2)c(C)o1 (centres undefined)	none
CCCCNc1nc(Nc2ccc(C)c(Cl)c2)c2cnn(C)c2n1	none
Cc1cc(C)c(S(=O)(=O)Nc2ccccc2-c2ccccc2)c(C)c1	M1 PAM parental 44.2
CCCCn1nnnc1C(c1cc2ccccc2o1)N1CCN(C/C=C/c2ccccc2)CC1 (centres undefined)	M1 antag 56
C=CCC(O)(CCN1CCCCC1)c1ccccc1 (centres undefined)	M1 antag 98
COCCNc1nc(NCCOc2ccccc2)c2sc(-c3ccccc3)cc2n1	none
Cc1ccc(NC(=O)c2cc([N+](=O)[O-])ccc2N2CCOCC2)cc1S(=O)(=O)N(C)C	M1 antag 52.4
CCOC(=O)C1=C(SCC)c2cc3c(n2C1=O)CCCC3	none
CCOCc1nnc(NC(=O)C2c3ccccc3Oc3ccccc32)s1	CHO-K1 Ca ag 20
CCOC(=O)C1(C)CCCCN1C(=O)c1cccnc1 (centres undefined)	M1 PAM 27
CC(C)N(Cc1nccn1C)C(=O)c1cc(COc2ccc(F)cc2Cl)on1	none
COC(=O)c1ccc(CN2CCCC(C(=O)Nc3cccc(-n4cccn4)c3)C2)cc1 (centres undefined)	CHRM1 agonist 37.6, M1 antag 41.2
Cc1n[nH]c(C)c1N1C(=O)c2cccc3c(N4CCCCCC4)ccc(c23)C1=O	CHO-K1 Ca ag 83.5, CHRM1 agonist 93.0, M1 antag 62.9, CHO-K1 Ca antag 55.4
CCN(CC)c1ncnc2c1ncn2[C@H]1CN(Cc2cccnc2)C[C@@H](CO)O1	none
CC(C)CNC(=O)C1(C)CCCN1C(=O)C(C)(C)Oc1ccc(Cl)cc1 (centres undefined)	none
NC(=O)c1oc2ccccc2c1NC(=O)c1ccc(F)cc1	M1 antag 61.7, CHO-K1 Ca antag 27.5
CSc1ccccc1C(=O)N1CCc2ccc(NC(=O)c3ccccn3)cc2C1	CHO-K1 Ca antag 25.3
NCC(c1ccccc1Cl)c1c[nH]c2ccccc12 (centres undefined)	none
CC(C)NC(=O)N1Cc2cc(C(=O)NC3CCCC3)nc(-c3cccc(-c4cccnc4)c3)c2[C@@H]1CCO	none (no result: M1 PAM, CHRM1 agonist, M1 antag)
CC1CCN(CC(=O)Nc2ccc(S(=O)(=O)NC3CC3)cc2)CC1	M1 antag 74
COc1ccc(C(=O)OCC(=O)Nc2c(C)cccc2C)c(OC)c1OC	none
CC(=O)Nc1ccc(NC(=O)c2nc(S(=O)(=O)Cc3cccc(C)c3)ncc2Cl)cc1	none
CCOC(=O)Cn1c(=O)oc2cc(S(=O)(=O)Nc3ccc(F)cc3)ccc21	CHRM1 agonist 31
CC(=O)c1ccc(N2CCN(C(=S)Nc3ccc(Oc4ccccc4)cc3)CC2)cc1	M1 antag 35
O=C(CCc1ccccc1)NC(NC(=S)Nc1ccc(Cl)cc1)C(Cl)(Cl)Cl (centres undefined)	M1 antag 23.5
O=S(=O)(c1ccc2c(c1)OCCCO2)N1CCNCC1	none
Cc1ccc(OCCCCNC2CCCC(C)C2C)c(C)c1 (centres undefined)	M1 antag 48
CCCN(Cc1cc2cc(C)ccc2[nH]c1=O)C(=O)c1cccc([N+](=O)[O-])c1	none
O=C(NCCc1ccccc1)c1ccc(NC(=O)c2cccnc2)cc1	none
CCN(CC)CC(C)(C)COC(=O)c1oc2ccccc2c1C	M1 antag 32.5
